This is an account of results in PubChem BioAssay (NCATS).

Records with an inconclusive call do not appear. The source made the active and inactive calls. Calls follow the shape of the dose curve; as a rule, active = well fitted cell-killing curve with a large enough effect; inconclusive = small, poorly fitted or top-dose-only effect; inactive = flat fitted curve, though single readings scatter.

The test can be described thus: Cell Viability - N2a (AID 540).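 Also: cells exposed to compound for 40 h at 37 °C; plate controls were DMSO alone for no effect and tamoxifen control for full effect; nearly all actives have a fitted effect of over 45% in size.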 The note with it: N2a mouse neuroblastoma cell viability; activity change, negative = cytotoxicity: at 92.2 µM (top of the series). The text has this:
NIH Chemical Genomics Center [NCGC]
NIH Molecular Libraries Screening Centers Network [MLSCN]
National Institutes of Environmental Health Sciences [NIEHS]
National Toxicology Program [NTP]
We have developed a 1536-well cell-based assay for quantitative high throughput screening (qHTS) against a number of cell lines to determine in vitro cytotoxicity of small molecules. This particular assay uses the N2a cell line which is derived from mouse neuroblastoma.
NCGC Assay Protocol Summary:
The CellTiter-Glo luminescent cell viability assay (Promega) is a homogeneous method to measure the number of viable cells in culture. The end point readout of this assay is based on quantitation of intracellular ATP, an indicator of metabolic activity, using the luciferase reaction. Luciferase catalyzes the oxidation of beetle Luciferin to oxyluciferin and light in the presence of ATP. The luminescent signal is proportional to amount of ATP present.
Using the CellTiter-Glo luminescent cell viability assay, the amount of cellular ATP was measured in the N2a cell line with complete culture medium following compound treatment for 40 hours. The assay was performed in opaque white Kalypsys 1536-well plates. In the screen, tamoxifen and doxorubicin were used as positive controls. Library compounds were measured for their ability to cause acute toxicity in the cell line, as reflected by a decrease in intracellular ATP levels, in a concentration-dependent manner. […] AC50 values were determined from concentration-response data modeled with the standard Hill equation.
qHTS protocol for CellTiter Glo N2a cellular assay
[Step] [Parameter] [Value] [Description]
1. Reagent; 5 uL; 1500 N2a cells/well
2. Time; 5 hr; 37 °C incubation
4. Controls; 23 nL; Tamoxifen 0.34 uM to 100 uM & Doxorubicin 0.02 nM to 100 uM
5. Time; 40 hr; 37 °C incubation
6. Reagent; 5 uL; CellTiter Glo reagent
7. Time; 20 min; Room Temperature
8. Detection; Luminescence; Viewlux plate reader
Keywords: cell viability, cytotoxicity, N2a cell line, luminescence, NTPHTS, NTPHTS_NCGC, NIEHS, EPA, DSSTox, MLSMR, MLSCN, NIH Roadmap, qHTS, NCGC
On to `C=C(C)C(N)=O`, for which the activity change, negative = cytotoxicity is -7.09% (inactive).

Consider `NS(=O)(=O)O`, for which the activity change, negative = cytotoxicity is -0.868% (inactive).

With `CCN(C(=O)N(CC)c1ccccc1)c1ccccc1`, the activity change, negative = cytotoxicity is -13.7% (inactive).

`C=C(C)OC(C)=O`: the activity change, negative = cytotoxicity was -6.88% (inactive).

For `OC/C(Br)=C(\Br)CO`, the activity change, negative = cytotoxicity is -4.76% (inactive).

`CO[Si](CCCNCCC[Si](OC)(OC)OC)(OC)OC`: the activity change, negative = cytotoxicity is -27% (inactive).

As to `CC/C=C/C#N`, the activity change, negative = cytotoxicity was -7.86% (inactive).

`CCOCC(=O)O`: the activity change, negative = cytotoxicity is -1.83% (inactive).

With `Nc1ccccc1S(=O)(=O)O`, the activity change, negative = cytotoxicity is 4.97% (inactive).

With `CCc1ccccc1O`, the activity change, negative = cytotoxicity was 2.33% (inactive).

Consider `Clc1ccccn1`, for which the activity change, negative = cytotoxicity was -19.1% (inactive).

Regarding `Cc1ccc(C)c(O)c1`, the activity change, negative = cytotoxicity was 3.3% (inactive).

As for `O=[N+]([O-])c1ccc(Cl)cc1Cl`, the activity change, negative = cytotoxicity was 10.8% (inactive).

As for `Cc1ccc(S(=O)(=O)NC2CCCCC2)cc1`, the activity change, negative = cytotoxicity is -19.2% (inactive).

For the molecule `CC(C)CCOC(=O)/C=C/c1ccccc1`, the activity change, negative = cytotoxicity is 1.5% (inactive).

With `Cc1cc(C)cc([N+](=O)[O-])c1`, the activity change, negative = cytotoxicity is -7.51% (inactive).

In the case of `CC(=O)Nc1cccc(N)c1`, the activity change, negative = cytotoxicity was 5.61% (inactive).

Consider `CCNc1cc(O)ccc1C`, for which the activity change, negative = cytotoxicity is 4.09% (inactive).

For the molecule `ON=C1CCCCC1`, the activity change, negative = cytotoxicity was 0.317% (inactive).

On to `CC(=O)CCc1ccccc1`, for which the activity change, negative = cytotoxicity is -2.11% (inactive).

Regarding `O=c1[nH][nH]c(=O)c2cc([N+](=O)[O-])ccc12`, the activity change, negative = cytotoxicity is 11.9% (inactive).

Take `O=C(O)c1cc(Cl)cc(Cl)c1`: the activity change, negative = cytotoxicity is -1.73% (inactive).

As for `CCNc1ccccc1`, the activity change, negative = cytotoxicity is 2.42% (inactive).

With `Cc1ccc(C)o1`, the activity change, negative = cytotoxicity was -9.8% (inactive).

`CNC(=O)N(c1ccccc1)c1ccccc1`: the activity change, negative = cytotoxicity is -1.02% (inactive).

As for `C=Cc1ccccc1C=C`, the activity change, negative = cytotoxicity was 7.3% (inactive).

On to `CCCCCCCCC`, for which the activity change, negative = cytotoxicity is -3.11% (inactive).

For the molecule `Nc1nc2ccccc2[nH]1`, the activity change, negative = cytotoxicity was -3.92% (inactive).

Take `O=C(Cl)c1c(Cl)cccc1Cl`: the activity change, negative = cytotoxicity is 1.05% (inactive).

`CCC(C)=O`: the activity change, negative = cytotoxicity was -16.1% (inactive).

As for `CC(C)C(C)C`, the activity change, negative = cytotoxicity is 5.14% (inactive).

With `C1CCC2OC2C1` (stereo not given), the activity change, negative = cytotoxicity is -14.9% (inactive).

For `O=C(O)CNC(=O)c1ccc([N+](=O)[O-])cc1`, the activity change, negative = cytotoxicity was -8.74% (inactive).

Consider `CCC=O`, for which the activity change, negative = cytotoxicity is 1.92% (inactive).

For `Cc1cccc2cccnc12`, the activity change, negative = cytotoxicity is -0.348% (inactive).

Turning to `C1COC1`, the activity change, negative = cytotoxicity is -2.69% (inactive).

In the case of `CCCCCCCCC/C=C/CC1CC(=O)OC1=O` (stereo not given), the activity change, negative = cytotoxicity is 11.9% (inactive).

Take `Cc1ccc(C)c([N+](=O)[O-])c1`: the activity change, negative = cytotoxicity was 2.29% (inactive).

For the molecule `c1ccc2c(c1)ccc1ncccc12`, the activity change, negative = cytotoxicity is -0.126% (inactive).

Take `C1CCOC1`: the activity change, negative = cytotoxicity was 3.61% (inactive).
